# Active and inactive are the calls of the source.
# Key:
# [1] = test system: PRMT1 (protein arginine N-methyltransferase 1); test: PRMT1 binders on small-molecule microarrays, primary screen, biochemical, small-molecule microarray, 635 nm fluorescence (AID 1088); conditions: small-molecule microarray binding, higher = more signal;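 also: binding of Prmt1 protein to compounds spotted on small-molecule microarray slides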
# [2] = yeast growth modulation, basal conditions, primary screen, YJM789 clinical isolate, OD600, 24 h (AID 1089);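 also: growth of clinical yeast isolate S. cerevisiae YJM 789 seeded 1000 cells per well; test concentration not given here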; conditions: S. cerevisiae YJM789 growth, higher = more signal, called active from +8 up or from −8 down
# [3] = fission yeast growth modulation, primary screen, strain 972, OD600, 24 h, no modulator (AID 1090);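 also: basal condition with compound alone and no growth modifier present; test concentration not given here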; conditions: S. pombe 972 growth, higher = more signal, called active from +8 up or from −8 down
# [4] = S. cerevisiae growth modulation with rapamycin, primary screen, strain BY4716, OD600, 96 h (AID 1091); conditions: higher = more signal, called active from +8 up or from −8 down; also: test concentration not given here
# [5] = target: Torsin-1A-interacting protein 2 (Homo sapiens) (UniProt Q8NFQ8); test: LULL1 binders on small-molecule microarray, primary screen, cell lysate, human LULL1 lysate, 635/667 nm fluorescence (AID 1092); conditions: hLULL1 lysate binding, 635 nm fluorescence, higher = more signal;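 also: probe is lysate of COS7 cells overexpressing human LULL1; score merges per-feature 667 nm fluorescence with signal-to-noise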
# Chain of Torsin-1A-interacting protein 2 (Homo sapiens) (Q8NFQ8 whole entry, looked up): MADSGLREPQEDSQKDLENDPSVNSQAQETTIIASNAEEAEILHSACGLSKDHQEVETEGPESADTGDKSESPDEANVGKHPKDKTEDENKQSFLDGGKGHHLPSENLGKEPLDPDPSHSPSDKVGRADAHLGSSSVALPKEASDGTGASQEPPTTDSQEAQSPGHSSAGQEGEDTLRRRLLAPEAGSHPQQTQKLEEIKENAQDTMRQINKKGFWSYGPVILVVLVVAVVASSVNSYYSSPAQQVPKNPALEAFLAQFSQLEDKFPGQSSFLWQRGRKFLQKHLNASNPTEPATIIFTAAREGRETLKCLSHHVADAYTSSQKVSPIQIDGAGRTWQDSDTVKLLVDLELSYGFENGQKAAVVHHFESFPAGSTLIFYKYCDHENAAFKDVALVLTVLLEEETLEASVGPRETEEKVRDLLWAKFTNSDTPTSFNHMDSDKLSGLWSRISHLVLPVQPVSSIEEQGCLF
# [6] = E. coli growth modulation, two-sided OD650, primary screen, E. coli filamentation project, strain DRC41, 24 h (AID 1093); conditions: OD650, 24 h, higher = more signal, called active from +8 up or from −8 down;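 also: MC1000 strain lacking acrAB efflux and sulA so SOS filamentation is blocked; test concentration not given here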
# [7] = small-molecule microarray binders of probe aLefty2, primary screen, biochemical, biotinylated probe, 635/667 nm fluorescence (AID 1094); conditions: higher = more signal;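 also: score merges spot fluorescence near 667 nm with spot signal-to-noise ratio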
# [8] = test system: Noggin (protein binding on small-molecule microarray); test: Noggin binders on small-molecule microarray, primary screen, biochemical, 635/667 nm fluorescence (AID 1095); conditions: 635 nm fluorescence, higher = more signal;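 also: score merges 667 nm feature fluorescence with signal to noise over triplicate slides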
# [9] = target: Neurogenic locus notch homolog protein 3 (Homo sapiens) (UniProt Q9UM47); test: NOTCH3 binders on small-molecule microarray, primary screen, biochemical, 635/667 nm fluorescence (AID 1096); conditions: NOTCH3 binding, 635 nm fluorescence, higher = more signal
# Chain of Neurogenic locus notch homolog protein 3 (Homo sapiens) (Q9UM47 whole entry, looked up): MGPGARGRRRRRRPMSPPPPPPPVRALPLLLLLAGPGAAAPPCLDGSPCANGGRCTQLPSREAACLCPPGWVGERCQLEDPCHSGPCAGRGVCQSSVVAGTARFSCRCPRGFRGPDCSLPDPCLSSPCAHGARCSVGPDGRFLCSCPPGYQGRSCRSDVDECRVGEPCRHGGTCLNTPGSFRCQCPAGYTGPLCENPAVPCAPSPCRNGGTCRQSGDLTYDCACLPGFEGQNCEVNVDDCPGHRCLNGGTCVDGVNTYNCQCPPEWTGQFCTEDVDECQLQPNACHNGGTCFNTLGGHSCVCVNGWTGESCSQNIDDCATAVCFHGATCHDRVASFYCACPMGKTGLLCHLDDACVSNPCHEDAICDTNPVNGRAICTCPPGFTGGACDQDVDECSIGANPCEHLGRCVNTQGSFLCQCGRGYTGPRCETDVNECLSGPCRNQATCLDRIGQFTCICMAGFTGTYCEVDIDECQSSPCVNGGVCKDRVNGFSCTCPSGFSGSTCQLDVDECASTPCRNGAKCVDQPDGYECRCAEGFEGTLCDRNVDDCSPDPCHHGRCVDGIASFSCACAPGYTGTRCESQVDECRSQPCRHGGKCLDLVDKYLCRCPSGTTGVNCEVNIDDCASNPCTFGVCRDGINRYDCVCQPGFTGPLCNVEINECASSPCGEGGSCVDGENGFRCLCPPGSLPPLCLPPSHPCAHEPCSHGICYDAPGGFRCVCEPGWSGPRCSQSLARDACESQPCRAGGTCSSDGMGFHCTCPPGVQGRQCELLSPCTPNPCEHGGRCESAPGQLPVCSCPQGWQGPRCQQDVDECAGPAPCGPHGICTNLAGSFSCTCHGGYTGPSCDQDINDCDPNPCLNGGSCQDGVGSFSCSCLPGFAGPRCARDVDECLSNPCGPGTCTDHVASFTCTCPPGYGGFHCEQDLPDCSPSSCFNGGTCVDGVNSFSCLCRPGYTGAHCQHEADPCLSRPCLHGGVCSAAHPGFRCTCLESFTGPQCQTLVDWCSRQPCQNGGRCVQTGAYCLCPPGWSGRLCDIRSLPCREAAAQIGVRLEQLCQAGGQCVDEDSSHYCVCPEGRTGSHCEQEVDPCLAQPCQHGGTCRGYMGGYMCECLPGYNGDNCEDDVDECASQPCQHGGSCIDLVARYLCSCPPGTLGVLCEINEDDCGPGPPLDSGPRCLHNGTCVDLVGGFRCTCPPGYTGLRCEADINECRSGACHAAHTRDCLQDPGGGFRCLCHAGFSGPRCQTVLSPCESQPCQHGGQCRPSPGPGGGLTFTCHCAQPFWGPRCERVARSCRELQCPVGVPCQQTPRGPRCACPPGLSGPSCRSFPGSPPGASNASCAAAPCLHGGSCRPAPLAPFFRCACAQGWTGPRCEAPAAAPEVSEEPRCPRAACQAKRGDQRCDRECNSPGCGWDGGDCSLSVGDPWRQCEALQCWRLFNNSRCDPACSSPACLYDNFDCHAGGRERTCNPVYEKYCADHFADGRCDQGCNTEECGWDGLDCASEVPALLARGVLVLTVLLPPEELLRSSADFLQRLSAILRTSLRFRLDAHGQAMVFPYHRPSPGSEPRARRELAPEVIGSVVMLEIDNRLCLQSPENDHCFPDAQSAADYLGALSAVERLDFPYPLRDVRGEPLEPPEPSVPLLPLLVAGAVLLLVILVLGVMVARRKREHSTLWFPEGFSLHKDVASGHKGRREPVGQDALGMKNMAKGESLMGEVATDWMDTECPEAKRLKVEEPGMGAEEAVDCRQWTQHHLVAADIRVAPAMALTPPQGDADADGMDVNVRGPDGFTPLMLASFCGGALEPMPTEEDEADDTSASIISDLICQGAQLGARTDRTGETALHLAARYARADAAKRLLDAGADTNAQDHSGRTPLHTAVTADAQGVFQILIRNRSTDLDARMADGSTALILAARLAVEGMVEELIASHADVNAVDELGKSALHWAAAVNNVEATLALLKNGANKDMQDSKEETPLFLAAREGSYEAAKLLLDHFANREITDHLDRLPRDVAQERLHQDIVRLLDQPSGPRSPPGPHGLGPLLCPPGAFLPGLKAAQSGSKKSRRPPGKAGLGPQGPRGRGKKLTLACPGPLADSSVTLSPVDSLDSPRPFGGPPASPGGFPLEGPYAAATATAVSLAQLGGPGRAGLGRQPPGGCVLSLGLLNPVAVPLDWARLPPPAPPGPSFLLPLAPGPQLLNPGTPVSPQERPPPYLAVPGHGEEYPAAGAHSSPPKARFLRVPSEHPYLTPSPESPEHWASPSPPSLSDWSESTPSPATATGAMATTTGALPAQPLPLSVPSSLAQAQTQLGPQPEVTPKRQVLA
# [10] = small-molecule microarray binders of probe aEGFR, primary screen, biochemical, biotinylated probe, 635/667 nm fluorescence (AID 1097); conditions: higher = more signal;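 also: probe is a biotinylated anti-EGFR antibody binding compounds printed on slides; score combines fluorescence near 667 nm and signal to noise of each spot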
Structure (SMILES),composite z-score [1],z-score [2],z-score [3],z-score [4],composite z-score [5],z-score [6],composite z-score [7],composite z-score [8],composite z-score [9],composite z-score [10]
COc1ccc(C#Cc2ccc3c(c2)[C@]2(C(=O)N3)[C@H](C(=O)N3CCc4cc(OC)c(OC)cc4C3)[C@H]3C(=O)O[C@H](c4ccccc4)[C@H](c4ccccc4)N3[C@@H]2c2ccc(O)cc2)cc1,1.57,1.36 (inactive),1.14 (inactive),1.91 (inactive),2.28,-0.384 (inactive),-0.143,0.875,1.01,-0.0142
C=CCN1Cc2ccccc2C[C@@]2(N=C(c3ccc(OCCCO)cc3)O[C@H]2c2ccccc2)C1=O,1.55,-4.69 (inactive),-11.1 (active),4.42 (inactive),3.13,0.55 (inactive),-0.051,1.04,0.968,0.0047
C=C(COC)/C(=C/C[C@@H](OC(=O)c1ccncc1)c1cccc(OCCO)c1)c1cnc2ccccc2c1,1.55,-19.8 (active),-20.6 (active),-3.52 (inactive),2.2,0.682 (inactive),0.266,1.61,1.02,0.0892
COCCOC(=O)N1C(=O)[C@@]2(c3cc(C#CC4(O)CCCCCC4)ccc31)[C@H](C(=O)N1CCCCCCC1)[C@H]1C(=O)O[C@H](c3ccccc3)[C@H](c3ccccc3)N1[C@@H]2c1ccc(OCCO)cc1,1.53,0.474 (inactive),0.638 (inactive),2.39 (inactive),3.7,1.82 (inactive),1.77,1.89,1.03,0.757
CCOC(=O)[C@H]1C/C=C/C[C@H](C(=O)OCC)C(=O)O[C@H]2[C@@H](OC)O[C@H](CO)[C@@H](OC(=O)CCc3ccccc3)[C@@H]2OC1=O,0.182,0.491 (inactive),-1.29 (inactive),15.2 (active),0.0772,-0.677 (inactive),-0.132,0.0226,0.01,-0.314
CC(C)(C)OC(=O)CC[C@]1(C(=O)NCCN2CCOCC2)N=C(c2ccc(OCCCO)cc2)O[C@H]1c1ccccc1,1.55,0.681 (inactive),0.0586 (inactive),-0.23 (inactive),3.23,0.437 (inactive),-0.007,-0.316,-0.532,0.34
CCOC(=O)C1=CC[C@@H](c2ccccc2C(F)(F)F)N(S(=O)(=O)c2ccc(C)cc2)C1,1.5,-2.43 (inactive),-0.598 (inactive),0.105 (inactive),2.63,-0.607 (inactive),0.495,0.03,1.04,0.678
C[C@]1(C(=O)NCCN2CCOCC2)c2ccccc2C(=O)N(Cc2ccc(OC(F)(F)F)cc2)[C@H]1c1ccc(CO)cc1,0.562,-0.15 (inactive),-0.859 (inactive),-0.854 (inactive),1.82,0.365 (inactive),-0.0823,0.557,0.164,-0.213
CC(C)N1CC=CC23O[C@@H]4C=CCCOC(=O)C4[C@H]2C(=O)N(CCO)[C@@H]3C1=O (stereo not given in full),0.291,-0.631 (inactive),-0.349 (inactive),-1.2 (inactive),-0.805,2.99 (inactive),-0.145,-0.736,-0.362,-0.203
C=CC[C@]1(C(=O)N(C)C)N=C(c2ccc(OCCCO)cc2)O[C@H]1c1ccccc1N=[N+]=[N-],1.48,0.0061 (inactive),-0.102 (inactive),-0.317 (inactive),3.2,0.394 (inactive),0.285,0.464,1.03,0.0651
COc1cc2c(cc1O)C(C)N(Cc1cc3c(cc1Br)OCO3)CC2 (stereo not given),-0.285,0.406 (inactive),-10.1 (active),-1.35 (inactive),0.169,-0.471 (inactive),0,-1.03,-0.53,-0.0594
C=CC[C@@]1(C(=O)O)N=C(c2ccc(OCCCO)cc2)O[C@@H]1c1ccccc1,1.11,0.639 (inactive),-2.39 (inactive),-0.203 (inactive),3.22,0.572 (inactive),-0.166,-0.0356,-0.645,-0.315
C=C(COC)/C(=C/C[C@@H](OC(=O)c1ccncc1)c1ccc(OCCO)cc1)c1cnc2ccccc2c1,1.54,-2.16 (inactive),-1.05 (inactive),-0.263 (inactive),2.55,1.12 (inactive),-0.0802,1.54,1.01,-0.0531
COCCOC(=O)N1C(=O)[C@@]2(c3ccccc31)[C@H](C(=O)N1CCN(c3ncccn3)CC1)[C@H]1C(=O)O[C@H](c3ccccc3)[C@H](c3ccccc3)N1[C@@H]2c1ccc(OCCO)cc1,1.56,2.53 (inactive),1.1 (inactive),5.84 (inactive),2.56,1.75 (inactive),0.309,0.57,0.817,0.325
NC(=O)N1C(=O)C2C(C1=O)C1C=C(c3ccc(CO)cc3)C2C(C2CC2)N1Cc1sc2ccccc2c1Cl (stereo not given),1.54,2.22 (inactive),-2.31 (inactive),0.266 (inactive),2.68,1.34 (inactive),0.0139,0.695,1.06,-0.0271
CCCNC(=O)[C@@]1(c2ccc([N+](=O)[O-])cc2)CC(=O)N(C2CCCCC2)[C@@H]1c1ccc(CO)cc1I,1.48,-1.58 (inactive),0.503 (inactive),1.93 (inactive),2.52,0.422 (inactive),-0.0649,1.5,0.976,0.0592
CCOC(=O)C[C@H]1[C@H](OC(=O)c2ccc(C(=O)c3ccccc3)cc2)[C@@H](NC(=O)c2ccc3ccccc3c2)c2cc(OCCCO)ccc2N1C(=O)c1ccccc1,1.56,-0.79 (inactive),-0.681 (inactive),-0.278 (inactive),2.54,-0.551 (inactive),0.0773,0.354,1.09,0.116
CC1CC/C=C\[C@H]2OC34C=CCN(CCN5CCOCC5)C(=O)[C@H]3N(CCO)C(=O)[C@@H]4C2C(=O)O1 (stereo not given in full),-0.623,-0.962 (inactive),0.0701 (inactive),0.005 (inactive),-0.144,1.25 (inactive),-0.103,-0.982,-0.43,-0.196
COc1ccc([Si](C)(C)[C@H]2[C@H](CCn3cc([C@H](O)c4ccccc4)nn3)O[C@@]3(C(=O)N(Cc4cccc(N5C(=O)c6cccc7cccc5c67)c4)c4ccccc43)[C@@H]2C)cc1,0.492,-0.844 (inactive),0.723 (inactive),0.635 (inactive),1.28,-0.666 (inactive),-0.134,-1.17,-0.871,-0.21
O=C1NC(=O)C2C1C=CC(C(O)c1ccc3c(c1)OCO3)N2Nc1ccccn1 (stereo not given),0.227,-0.976 (inactive),1.02 (inactive),-0.939 (inactive),2.78,-0.541 (inactive),0.0787,0.233,0.552,-0.0999
O=c1cccc(-c2cccc(Cl)c2)o1,0.0485,-3.86 (inactive),-4.41 (inactive),5.45 (inactive),0.0149,0.658 (inactive),-0.0927,-0.162,0.136,-0.0304
COc1cc(OC)c(C(O)C2C=CC3C(=O)N(c4ccccc4)C(=O)C3N2Nc2ccc(C#N)cc2)cc1Br (stereo not given),0.977,-0.459 (inactive),1.86 (inactive),-0.772 (inactive),2.64,-0.409 (inactive),0.929,-0.109,1.15,0.621
COC(=O)[C@@]1(Cc2ccc(OC)cc2)[C@H]2c3cc(C(=O)N(C)C)n(Cc4ccccc4)c3C[C@H]2CN1C(=O)c1ccccc1,-0.0018,0.0364 (inactive),-0.55 (inactive),-1.42 (inactive),1.84,-0.869 (inactive),0.0241,0.337,0.0263,-0.254
COCCCNC(=O)[C@]1(Cc2ccccc2N=[N+]=[N-])N=C(c2ccc(OCCCO)cc2)O[C@@H]1c1ccccc1N=[N+]=[N-],1.26,-0.922 (inactive),-0.808 (inactive),1.75 (inactive),2.72,0.561 (inactive),0.23,0.115,0.836,0.0656
C=CCNC(=O)[C@@H]1[C@H]2C(=O)O[C@H](c3ccccc3)[C@H](c3ccccc3)N2[C@H](c2ccc(OCCO)cc2)[C@@]12C(=O)N(C(=O)OCCOC)c1ccc(C#CC3=CCCCC3)cc12,1.55,1.27 (inactive),1.14 (inactive),3.61 (inactive),2.83,-0.741 (inactive),-0.0373,0.978,1.14,0.0209
C=CC1c2cc(O)c(OC)cc2CCN1Cc1sc2ccccc2c1Cl (stereo not given),0.756,-1.62 (inactive),-19.2 (active),-0.399 (inactive),2.49,-0.368 (inactive),0.233,0.123,0.968,0.0673
COCCCNC(=O)[C@@]1(Sc2ccc(C)cc2)CC(=O)N(C2Cc3ccccc3C2)[C@@H]1c1ccc(CO)cc1I,-0.649,-0.881 (inactive),-1.79 (inactive),1.43 (inactive),-0.165,-0.421 (inactive),-0.0441,-1.39,-1.16,-0.251
